According to PubChem BioAssay (EPA / NIEHS):
Several values for one entry are separate records, joined by “and”; a condition that tells them apart may be missing. Equal values may be shown once. Inconclusive results are not listed. Where a structure was tested more than once in an assay, its records may differ in their call. Activity calls are given as the source filed them. Rule for the calls, unless noted: active = hit-call score of the fitted dose curve at least 0.9, where 1 is the maximum; inconclusive = response in the unintended direction; inactive = score below 0.9.

How the values were obtained:
[1] = target: Peroxisome proliferator-activated receptor gamma (Homo sapiens) (UniProt P37231); experiment: NVS_NR_hPPARg: NovaScreen (NVS) Nuclear Receptor Binding Assay for human Peroxisome Proliferator-activated Receptor gamma (PPARg) (AID 2283370)
Sequence of Peroxisome proliferator-activated receptor gamma (Homo sapiens) (P37231 whole entry, looked up): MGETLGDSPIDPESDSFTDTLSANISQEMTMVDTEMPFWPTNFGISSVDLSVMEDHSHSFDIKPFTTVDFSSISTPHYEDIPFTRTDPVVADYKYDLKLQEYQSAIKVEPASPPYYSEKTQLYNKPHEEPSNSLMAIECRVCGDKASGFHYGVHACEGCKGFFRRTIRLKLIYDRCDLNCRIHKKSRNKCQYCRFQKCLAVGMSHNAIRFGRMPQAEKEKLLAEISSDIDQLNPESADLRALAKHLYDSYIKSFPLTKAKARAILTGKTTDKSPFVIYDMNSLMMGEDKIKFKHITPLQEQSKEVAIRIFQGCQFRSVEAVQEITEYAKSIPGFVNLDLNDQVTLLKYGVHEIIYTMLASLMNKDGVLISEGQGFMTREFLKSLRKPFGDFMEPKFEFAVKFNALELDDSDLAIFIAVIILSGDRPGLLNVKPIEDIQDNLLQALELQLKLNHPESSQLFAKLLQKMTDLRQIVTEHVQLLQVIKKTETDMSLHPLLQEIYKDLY
Method in brief: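 Fluorescence polarization readout of ligand binding to extracted human PPARg, measured at 2 h. Duplicate single-point screen at 25 uM, then concentration-series retesting; activity defined as signal loss versus DMSO.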

[2] = test system: guinea pig Dopamine Transporter (DAT), gene 100714898; experiment: NVS_TR_gDAT: NovaScreen (NVS) Transporter Assay for guinea pig Dopamine Transporter (DAT) (AID 2283369);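 note: active compounds lower bound radioligand signal relative to DMSO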
Method in brief: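 Radioligand displacement on membranes from guinea pig striatum, 2 h exposure, bound label counted by filtration and scintillation. Tested at 25 uM in duplicate, then actives in concentration series to 50 uM; DMSO as negative control.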

[3] = target: human Dopamine Transporter (DAT), SLC6A3 (gene 6531) (UniProt Q01959); experiment: NVS_TR_hDAT: NovaScreen (NVS) Transporter Assay for human Dopamine Transporter (DAT) (AID 2283374);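 note: activity means loss of bound radioligand signal relative to DMSO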
Sequence of human Dopamine Transporter (DAT), SLC6A3 (gene 6531) (Q01959 whole entry, looked up): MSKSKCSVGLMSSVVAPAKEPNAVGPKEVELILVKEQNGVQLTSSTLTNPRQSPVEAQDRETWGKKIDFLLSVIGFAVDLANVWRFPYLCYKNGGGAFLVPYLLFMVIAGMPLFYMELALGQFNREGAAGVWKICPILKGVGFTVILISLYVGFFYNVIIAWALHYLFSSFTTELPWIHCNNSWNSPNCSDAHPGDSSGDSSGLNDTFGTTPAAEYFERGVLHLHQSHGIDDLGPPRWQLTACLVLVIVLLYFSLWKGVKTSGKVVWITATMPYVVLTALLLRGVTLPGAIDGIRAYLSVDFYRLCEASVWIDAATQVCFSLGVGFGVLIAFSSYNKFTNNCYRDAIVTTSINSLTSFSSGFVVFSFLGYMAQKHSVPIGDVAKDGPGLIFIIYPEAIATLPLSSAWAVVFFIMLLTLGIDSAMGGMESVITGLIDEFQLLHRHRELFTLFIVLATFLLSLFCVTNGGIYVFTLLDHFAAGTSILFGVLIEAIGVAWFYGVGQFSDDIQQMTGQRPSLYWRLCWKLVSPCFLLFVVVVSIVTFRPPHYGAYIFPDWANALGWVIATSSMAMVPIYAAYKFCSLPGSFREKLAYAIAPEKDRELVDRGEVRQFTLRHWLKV
Method in brief: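 Cell-free radioligand binding to extracted human DAT protein, read 1 h after dosing by filter-based scintillation counting. Loss of specific binding scored against DMSO baseline; primary screen in duplicate at 25 uM, actives then run in concentration series.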

[4] = target: Bile acid receptor (Homo sapiens) (UniProt Q96RI1); experiment: OT_FXR_FXRSRC1_0480: Odyssey Thera (OT) 8-hour HEK293T Protein-Complementation Assay for Farnesoid X receptor/SRC-1 Co-activator (AID 2283383)
Sequence of Bile acid receptor (Homo sapiens) (Q96RI1 whole entry, looked up, the tested form may be a part): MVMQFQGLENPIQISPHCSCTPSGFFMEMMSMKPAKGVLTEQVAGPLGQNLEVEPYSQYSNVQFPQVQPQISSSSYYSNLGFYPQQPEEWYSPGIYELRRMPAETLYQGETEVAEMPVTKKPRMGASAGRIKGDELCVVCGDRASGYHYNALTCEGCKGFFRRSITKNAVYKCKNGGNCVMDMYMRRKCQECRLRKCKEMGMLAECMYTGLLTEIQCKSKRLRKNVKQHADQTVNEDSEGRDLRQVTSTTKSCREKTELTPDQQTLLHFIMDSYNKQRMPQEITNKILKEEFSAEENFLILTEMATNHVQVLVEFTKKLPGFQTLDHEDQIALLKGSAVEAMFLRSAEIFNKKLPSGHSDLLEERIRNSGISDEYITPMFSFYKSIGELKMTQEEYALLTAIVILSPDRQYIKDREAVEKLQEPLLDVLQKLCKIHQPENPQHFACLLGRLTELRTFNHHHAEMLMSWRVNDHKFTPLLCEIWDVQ
Method in brief: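 HEK293T cells expressing FXR and SRC-1 fused to reporter fragments were dosed with compound for 8 h; fluorescence from the reconstituted reporter marked co-activator recruitment. Gain of signal was fitted against the DMSO baseline.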

[5] = target: Bile acid receptor (Homo sapiens) (UniProt Q96RI1); experiment: OT_FXR_FXRSRC1_1440: Odyssey Thera (OT) 24-hour HEK293T Protein-Complementation Assay for Farnesoid X receptor/SRC-1 Co-activator (AID 2283384)
Method in brief: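 HEK293T cells were dosed with compound and read 24 h later by fluorescence intensity from protein-fragment complementation reporting FXR/SRC-1 co-activator interaction. Gain of signal was fitted relative to DMSO negative control as baseline.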

[6] = target: Retinoic acid receptor RXR-alpha (Homo sapiens) (UniProt P19793); experiment: OT_NURR1_NURR1RXRa_0480: Odyssey Thera (OT) 8-hour HEK293T Protein Complementation Assay for Nurr1/retinoid X receptor (RXR) (AID 2283385)
Sequence of Retinoic acid receptor RXR-alpha (Homo sapiens) (P19793 whole entry, looked up, the tested form may be a part): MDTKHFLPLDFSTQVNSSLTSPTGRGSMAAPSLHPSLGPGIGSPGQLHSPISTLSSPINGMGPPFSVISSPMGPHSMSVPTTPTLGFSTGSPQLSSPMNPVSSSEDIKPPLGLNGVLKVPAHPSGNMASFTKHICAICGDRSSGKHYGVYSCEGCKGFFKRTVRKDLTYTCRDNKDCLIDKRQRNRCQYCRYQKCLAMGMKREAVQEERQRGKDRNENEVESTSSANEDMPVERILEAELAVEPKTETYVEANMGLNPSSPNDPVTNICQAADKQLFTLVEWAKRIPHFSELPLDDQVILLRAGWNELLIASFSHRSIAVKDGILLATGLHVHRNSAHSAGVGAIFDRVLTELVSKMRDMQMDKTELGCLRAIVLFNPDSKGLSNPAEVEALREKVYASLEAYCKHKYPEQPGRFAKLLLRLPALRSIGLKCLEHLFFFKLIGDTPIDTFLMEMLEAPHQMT
Method in brief: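 HEK293T cells expressing Nurr1 and RXRα fused to reporter fragments were dosed with compound for 8 hours. Complex formation was read as fluorescence intensity and analysed as gain of signal against DMSO as baseline.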

[7] = target: Estrogen receptor (Homo sapiens) (UniProt P03372); experiment: OT_ERa_GFPERaERE_0480: Odyssey Thera (OT) 8-hour HeLa Transcription Induction Assay for Estrogen Receptor (AID 2283381; active = hit-call score of the fitted dose curve at least 0.9, where 1 is the maximum; inactive = score below 0.9)
Sequence of Estrogen receptor (Homo sapiens) (P03372 whole entry, looked up): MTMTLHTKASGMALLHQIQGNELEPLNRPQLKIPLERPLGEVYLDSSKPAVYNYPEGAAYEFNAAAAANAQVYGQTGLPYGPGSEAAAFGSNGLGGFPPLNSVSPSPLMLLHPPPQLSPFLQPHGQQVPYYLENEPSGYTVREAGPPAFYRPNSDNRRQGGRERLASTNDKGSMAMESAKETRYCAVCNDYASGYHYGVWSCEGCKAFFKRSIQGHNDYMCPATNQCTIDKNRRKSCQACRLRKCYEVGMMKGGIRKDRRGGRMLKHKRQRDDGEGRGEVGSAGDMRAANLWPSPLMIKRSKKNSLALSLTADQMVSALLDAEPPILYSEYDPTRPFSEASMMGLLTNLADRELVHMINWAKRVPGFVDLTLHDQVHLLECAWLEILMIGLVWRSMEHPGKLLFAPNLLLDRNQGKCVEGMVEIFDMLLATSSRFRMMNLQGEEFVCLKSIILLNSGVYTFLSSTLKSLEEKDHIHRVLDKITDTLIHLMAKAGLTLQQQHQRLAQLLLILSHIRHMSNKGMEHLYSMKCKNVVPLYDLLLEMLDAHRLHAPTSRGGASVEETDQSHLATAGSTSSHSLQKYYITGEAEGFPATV
Method in brief: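 HeLa cells dosed with compound and imaged by fluorescence microscopy at 8 h; GFP induction from an ERE reporter quantified by high-content image analysis and fitted as gain of signal against DMSO baseline.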

[8] = target: Estrogen receptor (Homo sapiens) (UniProt P03372); experiment: OT_ERa_GFPERaERE_0120: Odyssey Thera (OT) 2-hour HeLa Transcription Induction Assay for Estrogen Receptor (AID 2283382)
Method in brief: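 HeLa cells were dosed with test chemical and read 2 hours later for GFP-ERα/ERE-linked fluorescent protein induction by fluorescence microscopy. Gain-of-signal was fitted relative to DMSO baseline, quantified by high content image analysis.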

[9] = target: Retinoic acid receptor RXR-alpha (Homo sapiens) (UniProt P19793); experiment: OT_NURR1_NURR1RXRa_1440: Odyssey Thera (OT) 24-hour HEK293T Protein Complementation Assay for Nurr1/retinoid X receptor (RXR) (AID 2283386)
Method in brief: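 HEK293T cells were dosed with compound and read 24 h later by fluorescence intensity in a protein-fragment complementation format, where Nurr1–RXRα interaction reconstitutes a split reporter. Activity was fitted as gain of signal relative to DMSO baseline.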

[10] = target: human Norepinephrine Transporter (NET), SLC6A2 (gene 6530) (UniProt P23975); experiment: NVS_TR_hNET: NovaScreen (NVS) Transporter Assay for human Norepinephrine Transporter (NET) (AID 2283377);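 note: cell-free membrane protein extracted from CHO cells expressing human NET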
Sequence of human Norepinephrine Transporter (NET), SLC6A2 (gene 6530) (P23975 whole entry, looked up): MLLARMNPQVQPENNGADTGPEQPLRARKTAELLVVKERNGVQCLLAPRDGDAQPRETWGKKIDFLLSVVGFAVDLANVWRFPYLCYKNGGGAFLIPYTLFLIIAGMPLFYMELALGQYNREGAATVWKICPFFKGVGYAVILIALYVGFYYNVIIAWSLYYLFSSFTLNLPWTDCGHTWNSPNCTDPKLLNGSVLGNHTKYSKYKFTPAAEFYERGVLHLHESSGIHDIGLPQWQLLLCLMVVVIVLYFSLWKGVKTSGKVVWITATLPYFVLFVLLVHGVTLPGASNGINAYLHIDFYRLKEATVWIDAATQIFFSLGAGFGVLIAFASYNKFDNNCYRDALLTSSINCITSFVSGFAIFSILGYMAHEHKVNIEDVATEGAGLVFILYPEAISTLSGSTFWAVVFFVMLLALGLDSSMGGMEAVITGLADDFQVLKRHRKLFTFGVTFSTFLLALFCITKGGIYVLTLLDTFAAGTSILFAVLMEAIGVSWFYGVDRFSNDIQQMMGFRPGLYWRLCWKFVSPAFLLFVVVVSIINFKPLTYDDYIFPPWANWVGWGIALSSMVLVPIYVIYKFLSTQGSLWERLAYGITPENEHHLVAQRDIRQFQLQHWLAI
Method in brief: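 Radioligand binding to human NET in cell-free CHO-derived protein preparations, read by filter-based scintillation counting 1 hour after dosing. Loss of signal versus DMSO baseline indicated displacement; primary screening in duplicate at 25 uM, actives then titrated.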

[11] = target: rat Serotonin Transporter (SERT), Slc6a4 (gene 25553) (UniProt P31652); experiment: NVS_TR_rSERT: NovaScreen (NVS) Transporter Assay for rat Serotonin Transporter (SERT) (AID 2283375)
Sequence of rat Serotonin Transporter (SERT), Slc6a4 (gene 25553) (P31652 whole entry, looked up): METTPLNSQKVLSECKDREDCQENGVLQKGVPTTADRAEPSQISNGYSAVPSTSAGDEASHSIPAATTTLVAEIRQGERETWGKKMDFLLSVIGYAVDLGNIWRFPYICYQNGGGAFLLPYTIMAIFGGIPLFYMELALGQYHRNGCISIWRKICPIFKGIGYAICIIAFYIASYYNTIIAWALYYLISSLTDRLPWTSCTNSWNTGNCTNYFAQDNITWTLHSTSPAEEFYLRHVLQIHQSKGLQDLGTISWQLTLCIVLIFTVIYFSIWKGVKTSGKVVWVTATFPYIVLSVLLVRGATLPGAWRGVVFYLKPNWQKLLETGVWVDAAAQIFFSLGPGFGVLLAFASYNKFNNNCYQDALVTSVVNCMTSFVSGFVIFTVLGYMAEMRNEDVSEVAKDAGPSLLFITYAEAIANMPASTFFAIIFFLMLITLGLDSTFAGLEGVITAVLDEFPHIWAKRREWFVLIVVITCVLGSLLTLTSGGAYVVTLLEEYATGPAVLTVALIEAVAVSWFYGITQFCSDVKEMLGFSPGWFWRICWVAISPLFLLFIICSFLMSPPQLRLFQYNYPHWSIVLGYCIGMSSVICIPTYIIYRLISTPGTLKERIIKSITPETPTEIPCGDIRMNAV
Method in brief: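 Radioligand binding with competitive displacement on rat forebrain membrane preparations, counted by filtration and scintillation after 1 h. Primary single-point duplicates at 25 uM; active chemicals followed up in concentration-response. DMSO served as baseline.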

[12] = target: mouse Estrogen Receptor alpha (Era), Esr1 (gene 13982) (UniProt P19785); experiment: NVS_NR_mERa: NovaScreen (NVS) Nuclear Receptor Binding Assay for mouse Estrogen Receptor alpha (Era) (AID 2283378);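 note: hit means loss of bound radioligand signal relative to DMSO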
Sequence of mouse Estrogen Receptor alpha (Era), Esr1 (gene 13982) (P19785 whole entry, looked up): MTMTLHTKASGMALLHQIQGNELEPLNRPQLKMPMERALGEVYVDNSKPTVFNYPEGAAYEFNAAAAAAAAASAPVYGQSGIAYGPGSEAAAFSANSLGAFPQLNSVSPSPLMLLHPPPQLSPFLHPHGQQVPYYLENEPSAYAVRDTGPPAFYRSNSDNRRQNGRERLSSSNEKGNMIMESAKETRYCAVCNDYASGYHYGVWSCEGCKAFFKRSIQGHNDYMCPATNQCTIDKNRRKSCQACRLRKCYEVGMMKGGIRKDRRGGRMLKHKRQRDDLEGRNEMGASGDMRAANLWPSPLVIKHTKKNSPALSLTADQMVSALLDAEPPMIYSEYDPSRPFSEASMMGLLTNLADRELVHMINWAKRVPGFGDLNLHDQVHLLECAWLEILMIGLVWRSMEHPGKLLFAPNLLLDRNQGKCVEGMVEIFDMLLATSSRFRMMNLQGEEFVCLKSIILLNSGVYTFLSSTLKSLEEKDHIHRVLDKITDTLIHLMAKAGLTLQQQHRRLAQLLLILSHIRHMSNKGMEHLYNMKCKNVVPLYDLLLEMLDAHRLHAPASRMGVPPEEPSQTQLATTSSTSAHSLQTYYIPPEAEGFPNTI
Method in brief: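 Filter radiodetection of radioligand displacement from extracted receptor protein, measured 18 h post-dose. Single […] uM concentration in duplicate initially, with concentration-series follow-up. Binding loss fitted relative to DMSO.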

Measured: AC50

CCOC(=O)[C@H](C)Oc1ccc(Oc2nc3ccc(Cl)cc3o2)cc1
inactive: [1]

CC(C)(C)[C@@H](O)[C@@H](Cc1ccc(Cl)cc1)n1cncn1
active: [2] 4.16 µM | [3] 2.39 µM
inactive: [4] | [5] | [6]

CCCOC(=O)c1ccc(C(=O)OCCC)nc1
inactive: [7] | [8] | [4] | [9]
active: [5] 13.2 µM

CCOC(=O)C(C)Oc1ccc(Oc2cnc3cc(Cl)ccc3n2)cc1 (configuration not stated)
inactive: [3] | [7] | [8] | [5] | [6] | [9]
active: [4] 43 µM

CCCCOC(=O)[C@@H](C)Oc1ccc(Oc2ccc(C(F)(F)F)cn2)cc1
inactive: [7] | [5] | [6] | [9]
active: [8] 46.5 µM | [4] 58.9 µM

COc1nc(C)nc(NC(=O)NS(=O)(=O)c2ccccc2OCCCl)n1
inactive: [1]

CCOC(=O)C(C)Oc1ccc(Oc2nc3ccc(Cl)cc3o2)cc1 (configuration not stated)
inactive: [1] | [5] | [6] | [9]
active: [4] 35.9 µM | [6] 78.9 µM

c1ccc(Nc2ccccc2)cc1
active: [3] 4.96 µM | [10] 3.18 µM | [6] 50 µM
inactive: [1] | [9]

CCCCOC(=O)C(C)Oc1ccc(Oc2ccc(C(F)(F)F)cn2)cc1 (configuration not stated)
inactive: [7] | [8] | [4] | [5] | [6] | [9]
active: [6] 65.1 µM

CCNc1nc(N)nc(Cl)n1
inactive: [6] | [9]

COCCO
inactive: [7] | [8] | [6] | [9]

CCCCCCC(C)OC(=O)COc1nc(F)c(Cl)c(N)c1Cl (configuration not stated)
active: [6] 79.2 µM
inactive: [3] | [6] | [9]

CCCN(CCC)c1c([N+](=O)[O-])cc(C(F)(F)F)c(N)c1[N+](=O)[O-]
active: [7] 1.3 µM | [8] 0.895 µM | [4] 56.9 µM | [5] 50 µM | [6] 32.7 µM and 55.6 µM | [9] 35.9 µM and 34.9 µM
inactive: [1]

CCOC(=O)c1ccc(O)cc1
not listed: [1] | [2] | [3] | [10]
inactive: all other assays above

CCN(CC)C(=O)c1cccc(C)c1
inactive: [1] | [7] | [8] | [4] | [6] | [9]

CCSC(=O)N(CC(C)C)CC(C)C
inactive: [7] | [8] | [9]

CCOC(=O)COc1cc(-n2ncc(C(F)(F)F)c(C)c2=O)c(F)cc1Cl
inactive: [1] | [7] | [8] | [6] | [9]
